Measurements: PubChem BioAssay AID743093 (The Scripps Research Institute Molecular Screening Center, 2013)
Screen size: about 150,000 compounds; about 100 (0.067%) were called active.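 The calls were made as follows: active = inhibition above the mean plus 3 SD of compounds within the control limits, set per campaign (cut at about 38% in these data); inactive = the rest.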 For the sample, actives were picked, then their nearest neighbours and some compounds at random.

Assay: late stage P. falciparum gametocyte viability inhibitors, primary screen, ATP luminescence, HTS (AID 743093);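 also: 0% = DMSO wells and 100% = medium only without gametocytes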
Conditions: P. falciparum stage V gametocytes, 24 h, at 10.9 µM, stronger effect = higher value

Row | SMILES | inhibition
1 | Cc1cccc(C(=O)N2CCC(c3nc4ccccc4s3)CC2)c1 | 13% (inactive)
2 | CCOc1ccc(-n2c(SCC(N)=O)nnc2-c2ccco2)cc1 | -6.2% (inactive)
3 | CN(c1ccccn1)c1ncnc2[nH]ncc12 | 2.58% (inactive)
4 | Cc1c(NC(=O)CSCc2ccccc2)cccc1C(=O)O | 19% (inactive)
5 | COc1ccc(NC(=O)C2C3CCC(O3)C2C(=O)O)cc1OC (centres undefined) | 7.46% (inactive)
6 | O=S(=O)(c1cccc(C(F)(F)F)c1)N1CCN(c2cnccn2)CC1 | -34.2% (inactive)
7 | COC(=O)c1ccc(COc2ccc(/C=N/NC(=O)C(=O)Nc3ccc(OC)cc3)cc2OC)o1 | 2.74% (inactive)
8 | COc1ccc(Cc2cc(-c3ccc(F)cc3)n[nH]c2=O)cc1 | -14.6% (inactive)
9 | Cc1ccc(S(=O)(=O)N2CCN(c3ccccc3)CC2)cc1C | 0.96% (inactive)
10 | CN(Cc1ccccc1)Cc1ccccc1F | 19.5% (inactive)
11 | CCOc1ccc2ccccc2c1/C=N/NC(=O)c1c(C)cc(C)[nH]c1=O | 23.8% (inactive)
12 | CCOC(=O)C1(Cc2ccccc2C)CCCN(S(C)(=O)=O)C1 (centres undefined) | -3.76% (inactive)
13 | CCOc1cc(/C=N/Nc2cc(C)nc3ccc(C)cc23)ccc1O | 10.4% (inactive)
14 | O=C(Nc1cccc(S(=O)(=O)NC2=NCCC2)c1)C1CCCCC1 | -1.09% (inactive)
15 | C/C(=C/c1ccccc1)C(=O)N1CCN(c2ccccc2)CC1 | 5.72% (inactive)
16 | Cc1cc(F)ccc1NC(=O)C(C)n1c2ccccc2c2nc(=O)cc(C)n21 (centres undefined) | -11.9% (inactive)
17 | O=C(O)c1ccccc1NC(=O)c1ccccc1-c1ccccc1C(=O)O | -11.4% (inactive)
18 | CC(C)(C)OC(=O)C[C@H]1C/C=C\C[C@@H](CC(=O)N[C@H](CO)Cc2ccccc2)C(=O)NC[C@@H](c2ccccc2)OC1=O | 20.4% (inactive)
19 | COc1ccc(-c2c(C#Cc3ccccc3)c3ccccc3n2C)cc1 | -4.41% (inactive)
20 | COc1ccc(OC)c(C(=O)NC(CC(N)=O)c2ccc(N3CCC(N4CCCCC4)CC3)c([N+](=O)[O-])c2)c1 (centres undefined) | 0.29% (inactive)
21 | C[C@@H]1NC(=O)[C@@]2(C)[C@@H](c3ccccc3)[C@H]3COc4ccccc4[C@@H]3N2C1=O | -7.28% (inactive)
22 | Nc1cccnc1Sc1ccccc1 | -1.9% (inactive)
23 | COc1ccc(C(=O)NC2=NCCS2)c(OC)c1 | -24.6% (inactive)
24 | O=S(=O)(c1ccc(Cl)cc1)N1CCCN(c2ccc(C(F)(F)F)cn2)CC1 | -9.4% (inactive)

Row | SMILES | inhibition
25 | COc1ccc(CCNC(=O)C2CCCN2C(=O)Nc2ccccc2)cc1OC (centres undefined) | 11.4% (inactive)
26 | CCCc1nc2oc3c(=O)[nH]cnc3c2c2c1COC(C)(C)C2 | 8.46% (inactive)
27 | Cc1ccc(S(=O)(=O)N2CCN(C)CC2)cc1 | -1.33% (inactive)
28 | CC(=O)Nc1ccc(Oc2ccc3c(c2)C(=O)NC3=O)cc1 | 10.6% (inactive)
29 | Cc1ccc(C)c(SCc2nc3sc(C(=O)O)c(C)c3c(=O)[nH]2)c1 | 8.97% (inactive)
30 | O=C1N[C@@H](Cc2ccccc2)C(=O)N2[C@H]1C[C@]1(Br)c3ccccc3N(S(=O)(=O)c3ccccc3)[C@H]21 | 12.6% (inactive)
31 | COC(=O)[C@]1(C)N[C@H](c2ccc(-c3ccc(Cl)c(Cl)c3)cc2)[C@@H]2C(=O)N(C)C(=O)[C@@H]21 | 15.7% (inactive)
32 | Cc1ccc(-c2ccnc3[nH]n(-c4ccccc4)c(=O)c23)cc1 | -20.9% (inactive)
33 | Cn1c(=O)c2c(-c3cccc(Br)c3)c(C#N)c(N)nc2n(C)c1=O | -18.2% (inactive)
34 | CCSCc1nc(N)nc(NCCc2ccccc2)n1 | -2.31% (inactive)
35 | NC1=NC(c2ccc([N+](=O)[O-])cc2)N(c2ccc(F)cc2)C(N)=N1 (centres undefined) | 9.95% (inactive)
36 | O=C(Cc1ccc(Br)cc1)NCCc1ccccc1 | 15.4% (inactive)
37 | COc1cc2c(cc1OC)C(c1ccccc1Br)NC(=O)C2 (centres undefined) | 1.27% (inactive)
38 | CCC(CO)Oc1cc(NC(=O)c2cccc(F)c2)c2ncn(C(C)C)c2c1 (centres undefined) | -8.65% (inactive)
39 | Nc1nnnn1/N=C/c1cc([N+](=O)[O-])ccc1O | -1.33% (inactive)
40 | CCOCCn1[nH]c2ccccc2c1=O | -10.4% (inactive)
41 | CCOC(=O)C1(CCOc2ccccc2)CCN(Cc2cc(OC)cc(OC)c2)CC1 | 9.31% (inactive)
42 | CCC(C)CCN1CCN=C1N(C)C (centres undefined) | 4.3% (inactive)
43 | CCCc1ccc(OCCNC(=O)c2ccccc2Br)cc1 | 17.8% (inactive)
44 | CCOC(=O)[C@H]1[C@H]2COc3cc(OC)ccc3[C@@H]2N2C(=O)CN(Cc3ccc(Cl)cc3)C(=O)[C@@]12C | -23.5% (inactive)
45 | Cc1cccc(C)c1OCCN1CCOCC1 | -12.2% (inactive)
46 | COc1ccc(C(C#N)(CC(=O)O)c2cnccn2)cc1OC (centres undefined) | -25% (inactive)
47 | O=C(NC(=O)N1CCSCC1)c1c(Cl)cccc1Cl | -10.9% (inactive)
48 | O=C(CCc1ccccc1)Nc1ncc([N+](=O)[O-])s1 | -11.7% (inactive)

Row | SMILES | inhibition
49 | CC(=O)c1ccc(N2Cc3ccccc3C2)cc1 | 9.41% (inactive)
50 | COc1cc(OC)cc(-c2c(C#Cc3ccsc3)c3cc(-c4ccc(SC)cc4)ccc3n2C)c1 | 3.56% (inactive)
51 | COC(=O)c1ccc(COc2cc([N+](=O)[O-])cc3cccnc23)cc1 | 2.3% (inactive)
52 | Cc1ccc(S(=O)(=O)NCCCn2ccnc2)cc1C(=O)NC(C)C | 2.4% (inactive)
53 | O=C(Cc1c(F)cccc1Cl)Nc1ncc([N+](=O)[O-])s1 | 39.5% (active)
54 | Cc1ccc(S(=O)(=O)Nc2nc(C)cc(N/N=C/c3ccc(O)cc3)n2)cc1 | 42.5% (active)
55 | CC(C)(C)OC(=O)Nc1ccc([C@@H](NC(=O)OC(C)(C)C)C(=O)OC(C)(C)C)cc1 | -5.54% (inactive)
56 | Cc1nnc(C)c2c(C)n(N)c(C)c12 | -1.23% (inactive)
57 | CC(C)(C)NC(=O)/C(=C/c1cccnc1)NC(=O)c1ccco1 | -3.01% (inactive)
58 | O=C1NC[C@@H](c2ccccc2)OC(=O)[C@H](Cc2ccc(F)cc2)CC/C=C/C[C@H]1CC(=O)N(CCO)Cc1ccccc1 | 4.53% (inactive)
59 | COc1cc(OC)cc(-c2c(-c3cccs3)c3cc(-c4ccc(OC)nc4)ccc3n2C)c1 | -3.15% (inactive)
60 | COc1ccc(OCC(O)CN(C)C(=O)C(C)Oc2ccccc2)cc1 (centres undefined) | -38.3% (inactive)
61 | Cc1cc(C)n(-c2ccc3nncn3n2)n1 | 38.2% (active)
62 | CCc1ccc(NC(=O)N[C@H](C(=O)O)C(C)CC)cc1 (some centres undefined) | -3.41% (inactive)
63 | CCCCC(CC)CNCc1cccn1CCN1CCOCC1 (centres undefined) | -25.6% (inactive)
64 | CNC1(c2nnnn2-c2c(C)cccc2C)CCOC(C)(C)C1 (centres undefined) | 5.71% (inactive)
65 | CC(=O)NCC(=O)NC1CCCc2c1cnn2-c1ccccc1F (centres undefined) | -0.98% (inactive)
66 | O=C(CN1CCCCCC1)Nc1ccc(Br)cc1[N+](=O)[O-] | -7.18% (inactive)
67 | CCOc1cc(/C=C2\C(=N)N3N=C(C)SC3=NC2=O)ccc1OCCOc1ccccc1 | -11.6% (inactive)
68 | COC(=O)C1(CCSC)NC(c2ccc(OC)cc2OC)C2C(=O)N(c3cccc(C(C)=O)c3)C(=O)C21 (centres undefined) | 15.8% (inactive)
69 | CCNC(=O)CCc1nc(-c2ccc(C)cc2)no1 | -1.21% (inactive)
70 | COc1ccccc1-c1nnc(-c2ccc(F)cc2)o1 | -17.9% (inactive)
71 | O=C(Nc1nnc(CCN2CCCCC2)s1)c1cccc(Cl)c1 | 7.08% (inactive)
72 | Oc1c(Br)cc(/C=N/NC(=S)NCC2CCCO2)cc1Br (centres undefined) | -1.52% (inactive)

Row | SMILES | inhibition
73 | C/C(Cc1ccccc1)=N\NC(=O)CNC(=O)c1ccc2c(c1)OCCO2 | -4.02% (inactive)
74 | CN1CCN(c2ccc(S(=O)(=O)N3CCOCC3)cc2NC(=O)CCc2ccccc2)CC1 | -2.86% (inactive)
75 | CCC(C(=O)NCCC(C)C)N(Cc1ccccc1Cl)C(=O)c1snc(C(N)=O)c1N (centres undefined) | -26.1% (inactive)
76 | CCOc1cc2ccccc2cc1C(=O)Nc1ccccn1 | 3.24% (inactive)
77 | COc1cc(OC)cc(-c2sc3ccc(OC)cc3c2-c2ccc3cc[nH]c3c2)c1 | 5.06% (inactive)
78 | COC(=O)CN1C(=O)[C@H]2[C@@H](C3CC3)N3C(=O)CN(Cc4ccc(-c5ccccc5)cc4)C(=O)[C@@]3(Cc3ccccc3)[C@H]2C1=O | -19.5% (inactive)
79 | CCN1N=C(c2ccccc2)CCC1=O | -22.1% (inactive)
80 | CC(=O)c1ccc(NC(=O)C(C)N(C)CC(=O)Nc2ccccc2Cl)cc1 (centres undefined) | -5.51% (inactive)
81 | CC(C)CCN1NC2(CCC(C)CC2)NC1=S (centres undefined) | 0.86% (inactive)
82 | Cc1ccccc1NC(=O)N1CCCC1C(=O)NCc1ccccc1 (centres undefined) | 1.78% (inactive)
83 | O=[N+]([O-])c1ccccc1/C=C/CN1CCCC(CO)C1 (centres undefined) | -16.5% (inactive)
84 | COc1ccc(NC(=O)C2=NNC(=O)CC2)cc1S(=O)(=O)N1CCCCC1 | 3.13% (inactive)
85 | CC1CN(c2nc(Nc3ccccc3)nc(N)c2[N+](=O)[O-])CC(C)O1 (centres undefined) | -1.38% (inactive)
86 | CCCn1c(C2CCCN2c2nc(-c3ccc(C)cc3)cs2)nc2cc(Cl)c(N3CCCCC3)cc21 (centres undefined) | 10.4% (inactive)
87 | O=C(Cc1c(F)cccc1Cl)Nc1ccc(-n2cnnn2)cc1 | 4.22% (inactive)
88 | Clc1ccc(C[n+]2cc(-c3ccccc3)n3c2CCC3)cc1 | 1.51% (inactive)
89 | COc1ccc(-c2cc3ncccc3cn2)cc1 | -25% (inactive)
90 | O=C(N[C@@H](Cc1ccccc1)C(=O)OCc1ccccc1)c1nc[nH]c1C(=O)N[C@@H](Cc1ccccc1)C(=O)OCc1ccccc1 | 0.44% (inactive)
91 | CN(C(=O)c1cccc(NC(=O)Cc2ccc([N+](=O)[O-])cc2)c1)C1CCC1 | -9.69% (inactive)
92 | O=C(COc1ccccc1)N1CCN=C1SCc1cccc(F)c1 | 8.04% (inactive)
93 | COc1ccccc1C(=O)Nn1cnnc1 | -1.75% (inactive)
94 | O=C(c1ccc(F)cc1)n1cc(C(=S)N2CCOCC2)c2ccccc21 | 0.53% (inactive)
